Bioassay records deposited in PubChem by National Center for Advancing Translational Sciences (NCATS).
An excerpt weighted towards active compounds, which were near 2% of everything screened.
Six1-Eya2 inh – qHTS Assay for Inhibitors of the Six1/Eya2 Interaction. activity change, % (test concentration not listed). AID 651725, 2012. 360,000 compounds, 0.56% hits. Homeobox protein SIX1 (Homo sapiens) + Protein phosphatase EYA2 (Homo sapiens), …. AlphaScreen GST-Six1/His-Eya2 binding, biochemical; active compounds read low
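AlphaScreen with GST-Six1 and His-Eya2 (5X mix: 250 nM and 500 nM), glutathione donor and nickel acceptor beads; buffer 50 mM Tris pH 8.0, 300 mM NaCl, 1 mM TCEP; 1 h at 37 C in the dark.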
KCNH2 3.1 inh – qHTS for Inhibitors of KCHN2 3.1: Mutant qHTS; Potassium voltage-gated channel subfamily H member 2, brain isoform KCNH2 3.1 (human); U2OS KCNH2 3.1, thallium flux FluxOr; active compounds read low; AID 720553, 2013; activity change, % (tested at about 1.8 µM); 340,000 compounds, 0.95% hits;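 active means maximum activity change below -70%; inconclusive means maximum activity change from -70% to -50%; inactive means maximum activity change above -50%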;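 further: thallium influx rate constant from kinetic fluorescence after stimulation buffer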
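FluxOr-based Tl+ influx in U2OS cells transduced with KCNH2 3.1 virus; rate constants normalized to DMSO controls.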
KDM4E inh – qHTS Assay for Inhibitors of Human Jumonji Domain Containing 2E (JMJD2E) | Potency, µM (titrated, usually from 57.1 µM), usual class: inhibitors | AID 2147, 2009 | Lysine-specific demethylase 4E (Homo sapiens), B2RXH2 | JMJD2E catalytic domain, FDH-coupled NADH fluorescence (FDH is formaldehyde dehydrogenase) | 230,000 compounds, 1.6% hits; active means well fitted inhibition curve with a large enough effect, not every such curve was filed as active; inconclusive means small, poorly fitted or top-dose-only effect, or another doubt; inactive means no such curve, though single readings can be large or run the other way; further: nearly all actives have a fitted effect of over 50% in size
CtBP-E1A blk – qHTS Assay for Inhibitors of the CtBP/E1A Interaction; activity change, % (concentration not given with the values); 340,000 compounds, 0.49% hits; CtBP / adenovirus E1A interaction (AlphaScreen); AID 651724, 2012; AlphaScreen GST-E1A/His-CtBP binding, 1536-well; active compounds read low
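GST-E1A and His-tagged CtBP (125 nM each as 5X stock) were preincubated with pin-transferred compound for 2 h at 37 °C in the dark, then glutathione donor and nickel acceptor beads were added for 1 h before AlphaScreen reading.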
hERG WT inh – qHTS for Inhibitors of KCHN2 3.1: Wildtype qHTS. Voltage-gated inwardly rectifying potassium channel KCNH2 (Homo sapiens), Q12809. 340,000 compounds, 0.37% hits. AID 720551, 2013. U2OS, BacMam KCNH2, thallium flux FluxOr; active compounds read low. activity change, % at 1.84 µM;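 active means maximum activity change below -70%; inconclusive means maximum activity change between -70% and -50%; inactive means maximum activity change above -50%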
Target sequence (Q12809 whole entry, looked up): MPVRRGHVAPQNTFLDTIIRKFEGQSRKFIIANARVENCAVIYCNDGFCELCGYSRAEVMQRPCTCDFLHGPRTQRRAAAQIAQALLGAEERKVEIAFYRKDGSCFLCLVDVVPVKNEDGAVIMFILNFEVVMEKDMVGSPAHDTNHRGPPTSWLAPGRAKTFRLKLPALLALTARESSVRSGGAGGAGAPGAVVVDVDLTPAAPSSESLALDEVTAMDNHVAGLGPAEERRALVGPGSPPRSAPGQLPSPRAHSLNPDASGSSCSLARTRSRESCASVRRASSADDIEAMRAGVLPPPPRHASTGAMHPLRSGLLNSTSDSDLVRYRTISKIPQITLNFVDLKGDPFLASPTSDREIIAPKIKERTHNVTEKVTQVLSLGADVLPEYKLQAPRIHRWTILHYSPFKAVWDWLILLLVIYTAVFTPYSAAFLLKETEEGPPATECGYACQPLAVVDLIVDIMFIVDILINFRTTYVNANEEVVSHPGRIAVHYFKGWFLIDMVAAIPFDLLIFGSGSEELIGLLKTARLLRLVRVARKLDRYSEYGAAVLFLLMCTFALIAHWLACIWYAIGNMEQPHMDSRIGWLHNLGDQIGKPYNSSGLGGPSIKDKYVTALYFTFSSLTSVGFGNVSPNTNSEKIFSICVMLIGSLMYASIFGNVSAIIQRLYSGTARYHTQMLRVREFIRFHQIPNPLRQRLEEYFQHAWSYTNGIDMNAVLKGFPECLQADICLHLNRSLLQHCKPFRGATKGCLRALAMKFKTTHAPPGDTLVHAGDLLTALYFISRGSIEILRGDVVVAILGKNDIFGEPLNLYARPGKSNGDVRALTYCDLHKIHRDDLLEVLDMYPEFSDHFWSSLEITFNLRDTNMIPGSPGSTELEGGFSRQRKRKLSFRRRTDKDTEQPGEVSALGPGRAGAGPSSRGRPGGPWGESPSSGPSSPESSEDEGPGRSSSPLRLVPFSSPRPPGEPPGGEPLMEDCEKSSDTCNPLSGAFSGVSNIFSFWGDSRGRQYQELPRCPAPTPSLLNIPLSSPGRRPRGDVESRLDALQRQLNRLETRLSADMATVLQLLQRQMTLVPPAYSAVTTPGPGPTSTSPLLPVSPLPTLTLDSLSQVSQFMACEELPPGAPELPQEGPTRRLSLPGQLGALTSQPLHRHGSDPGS
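U2OS cells were transduced with wild-type KCNH2 virus (2.03 x 10^8 / mL) for 4 h at room temperature, then cultured overnight at 37 C. Thallium flux was read with FluxOr dye. Rate constants were normalized to DMSO controls.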
A number is an active result. Unless noted, no stated cut-off is given here; in the data, active means activity change below about -65%; inconclusive means mostly about -30% to -63%; inactive means weaker than that.

How did O=c1cc(CN2CCN(c3ccccc3)CC2)c2cc(O)c(-c3ccccc3)cc2o1 do in these assays?
Six1-Eya2 inh: inactive; KCNH2 3.1 inh: inactive; KDM4E inh: inactive; CtBP-E1A blk: inactive; hERG WT inh: inactive

How did COc1cc(/C=C(\C#N)c2[nH]nc(N)c2C#N)cc(OC)c1O do in these assays?
Six1-Eya2 inh: inconclusive; KCNH2 3.1 inh: inactive; KDM4E inh: inactive; CtBP-E1A blk: -67; hERG WT inh: inactive

Results for CCOC(=O)c1cnc2c(Cl)cccc2c1NCCCN1CCOCC1 ?
Six1-Eya2 inh: inactive; KCNH2 3.1 inh: inactive; hERG WT inh: inactive

What do the screens show for `O=C(O)CCNc1cc(N2CCN(C(=O)c3ccco3)CC2)c2noc3c2c1C(=O)c1ccccc1-3`?
Six1-Eya2 inh: -74; KCNH2 3.1 inh: inactive; CtBP-E1A blk: -85; hERG WT inh: inactive

How did Cc1cc(N/N=C/c2ccc(N(C)C)cc2)nc(NCc2ccccc2)n1 do in these assays?
Six1-Eya2 inh: inactive; KCNH2 3.1 inh: inactive; KDM4E inh: inconclusive; CtBP-E1A blk: inactive; hERG WT inh: inactive

What do the screens show for `COc1ccc(C(=O)CCN2CCN(c3ccc(OC)cc3)CC2)cc1`?
Six1-Eya2 inh: inactive; KCNH2 3.1 inh: -70.9; CtBP-E1A blk: inactive; hERG WT inh: inactive

How did CCOC(=O)C1=C(N)n2c(s/c(=C/c3ccco3)c2=O)=C(C(=O)OC)C1c1ccco1 (stereo not given) do in these assays?
Six1-Eya2 inh: inconclusive; KCNH2 3.1 inh: inactive; KDM4E inh: inconclusive; CtBP-E1A blk: inconclusive; hERG WT inh: inactive

How did O=C1N(Cc2cccc(Cl)c2)C[C@@H]2C[C@@H](c3cccn3-c3nccs3)N3CCC[C@@]123 do in these assays?
Six1-Eya2 inh: inactive; KCNH2 3.1 inh: -86.0; KDM4E inh: inactive; CtBP-E1A blk: inactive; hERG WT inh: inactive

How did Cc1cc(N2CCC(C(=O)NC3CCCCC3)CC2)nc(-c2ccccc2)n1 do in these assays?
Six1-Eya2 inh: inactive; KDM4E inh: inactive; CtBP-E1A blk: inactive; hERG WT inh: inactive

How did O=C(Nc1nnc(SCc2ccc(F)cc2)s1)c1ccccn1 do in these assays?
Six1-Eya2 inh: -90.2; KCNH2 3.1 inh: inactive; KDM4E inh: inconclusive; CtBP-E1A blk: -95.5; hERG WT inh: inactive

What do the screens show for `Cn1ccnc1SC(C(=O)O)c1ccccc1` (stereo not given)?
Six1-Eya2 inh: inactive; KCNH2 3.1 inh: inactive; hERG WT inh: inactive

Results for CC1CCCN(C(=O)CN2CCC(c3nc4ccc(Cl)cc4[nH]3)CC2)C1 (stereo not given) ?
Six1-Eya2 inh: inactive; KCNH2 3.1 inh: inactive; KDM4E inh: inactive; hERG WT inh: inactive

Results for CC(C)C[C@@H](CN1CCC[C@@H]1CN1C(=S)NC[C@@H]1Cc1ccc(O)cc1)N1C[C@H](Cc2ccccc2)N(CCc2ccccc2)C1=S ?
Six1-Eya2 inh: inactive; CtBP-E1A blk: inactive

Results for CN(C)c1ccc(/C=C(\NC(=O)c2ccccc2)C(=O)NCCCn2ccnc2)cc1 ?
Six1-Eya2 inh: inconclusive; KCNH2 3.1 inh: inactive; CtBP-E1A blk: inconclusive; hERG WT inh: inactive

Results for Cc1cccc(NC(=O)CSc2cccc3cccnc23)c1C ?
Six1-Eya2 inh: inconclusive; KCNH2 3.1 inh: inactive; CtBP-E1A blk: -79; hERG WT inh: inactive

Results for CN1CCN(C(=O)CN(CCc2ccccc2)S(C)(=O)=O)CC1 ?
Six1-Eya2 inh: inactive; KCNH2 3.1 inh: inactive; KDM4E inh: inactive; CtBP-E1A blk: inactive; hERG WT inh: inactive

What do the screens show for `COc1ccc(-c2coc3c(C)c4oc(=O)c(CCC(=O)O)c(C)c4cc23)cc1`?
Six1-Eya2 inh: -77; KCNH2 3.1 inh: inactive; CtBP-E1A blk: -72; hERG WT inh: inactive

What do the screens show for `O=C(NC(=S)NCc1ccccc1)c1cccnc1`?
Six1-Eya2 inh: inactive; KCNH2 3.1 inh: inactive; KDM4E inh: inactive; CtBP-E1A blk: inactive; hERG WT inh: -78

Results for O=c1c2ccccc2nc2c3ccccc3c(NCc3ccccn3)nn12 ?
Six1-Eya2 inh: inconclusive; KCNH2 3.1 inh: inactive; KDM4E inh: inconclusive; CtBP-E1A blk: -68.8; hERG WT inh: inactive

What do the screens show for `CN1CCN(CC(O)c2ccccc2)CC1` (stereo not given)?
KDM4E inh: inactive

Results for CCOC(=O)c1c(N)sc2c(OC)c(Br)ccc12 ?
Six1-Eya2 inh: inactive; KCNH2 3.1 inh: inactive; KDM4E inh: inactive; CtBP-E1A blk: inactive; hERG WT inh: inactive

How did COc1ccc(N/C(N)=N/c2nc(C)cc(C)n2)cc1 do in these assays?
Six1-Eya2 inh: inactive; KCNH2 3.1 inh: inactive; CtBP-E1A blk: inactive; hERG WT inh: inactive

Results for CCCCN(CCCC)CC(O)COc1ccccc1C(=O)Nc1ccccc1 (stereo not given) ?
Six1-Eya2 inh: inactive; KCNH2 3.1 inh: -73.6; KDM4E inh: inactive; CtBP-E1A blk: inactive; hERG WT inh: inactive

Results for CCC(=O)c1ccc(OCC(O)CN(CCc2ccccc2)Cc2ccccc2)cc1 (stereo not given) ?
Six1-Eya2 inh: inactive; KCNH2 3.1 inh: -70.2; KDM4E inh: inactive; CtBP-E1A blk: inactive; hERG WT inh: inactive

What do the screens show for `CCCCCC1CC(CC(=O)Nc2nncs2)C(=O)O1` (stereo not given)?
Six1-Eya2 inh: inactive; KCNH2 3.1 inh: inactive; KDM4E inh: inactive; CtBP-E1A blk: inactive; hERG WT inh: inactive

What do the screens show for `COc1ccc(/C=C/C(=O)N2CCCc3ccccc32)c(OC)c1`?
Six1-Eya2 inh: inactive; KCNH2 3.1 inh: inactive; CtBP-E1A blk: inactive; hERG WT inh: -79

Results for Cc1c(CCOC(=O)CC23CC4CC(CC(C4)C2)C3)sc[n+]1Cc1ccccc1 ?
Six1-Eya2 inh: inactive; KCNH2 3.1 inh: inactive; KDM4E inh: inactive; CtBP-E1A blk: inactive; hERG WT inh: inactive

Results for O=C(CN1CCC(NC(=O)C2CC2)CC1)Nc1cccc(F)c1 ?
Six1-Eya2 inh: inactive; KCNH2 3.1 inh: inactive; CtBP-E1A blk: inactive; hERG WT inh: inactive

How did CN1CCCN(CC(O)COCc2cccs2)CC1 (stereo not given) do in these assays?
Six1-Eya2 inh: inactive; KCNH2 3.1 inh: inactive; KDM4E inh: inconclusive; CtBP-E1A blk: inactive; hERG WT inh: inactive

How did Clc1ccc(-n2nnc(-c3nccs3)n2)cc1Cl do in these assays?
Six1-Eya2 inh: inactive; KCNH2 3.1 inh: inactive; KDM4E inh: 13µM; CtBP-E1A blk: inactive; hERG WT inh: inactive

What do the screens show for `CCCCNC(=S)N1CCN(C)CC1`?
Six1-Eya2 inh: inactive; KCNH2 3.1 inh: inactive; KDM4E inh: 8.9µM; CtBP-E1A blk: inactive; hERG WT inh: inactive

How did COc1cccc(/C=N/NC(=O)Cn2ccnc2C)c1 do in these assays?
Six1-Eya2 inh: inactive; KCNH2 3.1 inh: inactive; KDM4E inh: inactive; CtBP-E1A blk: inactive; hERG WT inh: inactive
